Most compounds without a hit are left out; they make up all but 0.86% or so of the library.
TLR9-MyD88 block – inhibitors of TLR9-MyD88 association in cells, primary screen, cell-based, CHO, BLA complementation, fluorescence; Toll-like receptor 9 (Homo sapiens) + Myeloid differentiation primary response protein …; CCF4 FRET ratio; inhibition, % at 4.98 µM; actives 0.21% (n = 340,000);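 active = inhibition above the mean over all tested compounds plus 3 SD, cut at about 21% in these data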;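 also: 0% = DMSO only wells and 100% = clavulanate BLA inhibitor control wells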
IDE cell inh – human IDE inhibitors in live cells, primary screen, fluorescence polarization, HEK cells, FAbetaB substrate; Insulin-degrading enzyme (Homo sapiens), P14735; FAbetaB cleavage; inhibition, % at 5.59 µM; actives 0.41% (n = 320,000); AID 434962, 2010;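 active = percent inhibition above the average of all tested compounds plus 3 SD, set per screening campaign, cut at about 16% in these data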;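 also: IDE supplied by intact live HEK cells; FP after avidin binding of uncleaved biotin substrate so inhibition keeps polarization high; 0% = DMSO wells and 100% = 60 µM reference IDE inhibitor Ii1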
Target sequence (P14735 whole entry, looked up): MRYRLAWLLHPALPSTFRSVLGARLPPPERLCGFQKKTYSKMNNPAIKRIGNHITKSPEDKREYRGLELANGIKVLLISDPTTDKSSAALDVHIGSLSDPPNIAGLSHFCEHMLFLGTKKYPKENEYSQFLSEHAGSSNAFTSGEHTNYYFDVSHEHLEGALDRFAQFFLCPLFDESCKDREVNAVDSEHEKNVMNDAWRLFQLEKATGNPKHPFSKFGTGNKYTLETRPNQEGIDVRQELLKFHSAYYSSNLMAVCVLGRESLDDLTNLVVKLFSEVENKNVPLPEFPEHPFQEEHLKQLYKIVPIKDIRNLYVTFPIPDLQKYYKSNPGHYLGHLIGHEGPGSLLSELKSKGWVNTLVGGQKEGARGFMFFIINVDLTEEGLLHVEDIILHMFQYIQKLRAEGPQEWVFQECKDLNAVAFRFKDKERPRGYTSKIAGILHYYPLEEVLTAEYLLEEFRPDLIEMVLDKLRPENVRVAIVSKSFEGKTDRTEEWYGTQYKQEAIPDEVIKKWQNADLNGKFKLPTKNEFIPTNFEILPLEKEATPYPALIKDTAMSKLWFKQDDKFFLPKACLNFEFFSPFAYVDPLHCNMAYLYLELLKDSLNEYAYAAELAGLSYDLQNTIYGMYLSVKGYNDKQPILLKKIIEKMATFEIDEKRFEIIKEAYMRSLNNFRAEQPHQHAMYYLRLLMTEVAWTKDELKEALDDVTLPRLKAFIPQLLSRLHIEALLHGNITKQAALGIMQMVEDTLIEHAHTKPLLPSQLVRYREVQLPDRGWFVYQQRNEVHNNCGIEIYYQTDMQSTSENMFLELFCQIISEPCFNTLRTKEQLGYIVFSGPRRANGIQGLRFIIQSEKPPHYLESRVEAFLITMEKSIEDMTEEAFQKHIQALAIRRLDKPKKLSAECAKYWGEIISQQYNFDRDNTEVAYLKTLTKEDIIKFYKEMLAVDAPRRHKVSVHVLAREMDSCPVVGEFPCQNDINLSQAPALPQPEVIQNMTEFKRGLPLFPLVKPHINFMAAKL
TLR4-MyD88 BLA – inhibitors of TLR4-MyD88 association in cells, primary screen, cell-based, HeLa CL3-4, BLA complementation, FRET ratio | Toll-like receptor 4 (Homo sapiens) + Myeloid differentiation primary response protein … | HeLa CL3-4 TLR4/MyD88 BLA complementation | inhibition, % at 8.4 µM | actives 0.18% (n = 200,000) | AID 861, 2007; in the data active = inhibition above about 25%;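 also: 0% = vehicle and 100% = reference inhibitor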
IDE act – human IDE activators in live cells, primary screen, fluorescence polarization, HEK cells, FAbeta-B substrate. Insulin-degrading enzyme (Homo sapiens), P14735. FAbeta-B cleavage; 0% vehicle, 100% cell-free pure enzyme wells. activation, % at 5.96 µM. actives 0.073% (n = 340,000). AID 493087, 2011;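 active = activation above the mean of all tested compounds plus 3 SD, set per screening campaign, cut at about 17% in these data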
NOD2 RIPK2 PPI – NOD2-RIPK2 binding disruptors in cells, primary screen, fluorescence, CHO cells, BLA complementation. Receptor-interacting serine/threonine-protein kinase 2 (Homo sapiens), O43353. CCF4 ratio. inhibition, % at 4.98 µM. actives 0.38% (n = 360,000). AID 624267, 2012; in the data active = inhibition above about 21%;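 also: 0% = vehicle only and 100% = reference blocker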
IDE inh confirm – human IDE inhibitors in live cells, confirmation, fluorescence polarization, HEK cells, FAbetaB substrate | shares compounds with IDE cell inh | FAbetaB cleavage | inhibition, % at 5.59 µM | actives 51% (n = 1,200) | AID 435028, 2010;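 active = mean inhibition across triplicate wells above the cutoff set by the earlier primary insulin-degrading enzyme screen, cut at about 16% in these data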;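 also: 0% = DMSO wells and 100% = 60 µM reference IDE inhibitor Ii1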
HEK293 tox – cytotoxicity in HEK cells, cytotoxicity control for IDE inhibitor project, cell-based, luminescence; shares compounds with IDE cell inh; HEK293 cytotoxicity, ATP luminescence; inhibition, % at 5.59 µM; actives 28% (n = 1,200); AID 449730, 2010; in the data active = inhibition above about 22%;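 also: 0% = vehicle wells and 100% = reference cytotoxic drug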
TLR9-MyD88 cf – TLR9-MyD88 association inhibitors, retest, confirmation, cell-based, CHO, BLA complementation, fluorescence, triplicate. shares compounds with TLR9-MyD88 block. CCF4 FRET ratio. inhibition, % at 4.98 µM. actives 51% (n = 680);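 active = mean inhibition across three repeats above about 21% taken from the earlier screen, limit read from the data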;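 also: blue over green emission ratio reports constitutive TLR9 MyD88 association via BLA complementation; 0% = DMSO vehicle wells and 100% = clavulanate BLA inhibitor wells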
BLA counter-1 – beta-lactamase reporter inhibitors in CHO cells, artefact control for TLR9-MyD88 binding inhibitor project, cell-based, fluorescence. shares compounds with TLR9-MyD88 block. CHO-BLA cells, CCF4 FRET ratio, BLA reporter. actives 7% (n = 680). inhibition, % at 4.98 µM;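 active = mean inhibition above a 50% cutoff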;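 also: counterscreen of TLR9-MyD88 hits on CMV-driven BLA in CHO-K1 cells; 0% = DMSO alone and 100% = clavulanate blocking BLA; higher means less blue over green ratio so more BLA blockade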
TLR9 CHO tox – CHO cell viability loss – luminescence, single concentration, cytotoxicity control for TLR9-MyD88 binding inhibitor project; AID 588336, 2011; actives 39% (n = 680); TLR9-MyD88 CHO cells cytotoxicity; inhibition, % at 4.98 µM; shares compounds with TLR9-MyD88 block; in the data active = inhibition above about 11%
NOD2-RIPK2 conf – NOD2-RIPK2 binding disruptors, retest, confirmation, fluorescence, CHO cells, BLA complementation, triplicate. shares compounds with NOD2 RIPK2 PPI. CCF4 FRET. inhibition, % at 4.98 µM. actives 70% (n = 1,200);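 active = mean inhibition across replicates above a set limit taken from the earlier primary screen, cut at about 21% in these data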;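 also: 0% = DMSO-only wells and the high end = clavulanate BLA-blocked wells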
BLA counter-2 – hits BLA reporter in NOD2-RIPK2 inhibitor counterscreen | shares compounds with NOD2 RIPK2 PPI | CHO BLA reporter, CCF4 FRET ratio | inhibition, % at 4.98 µM | actives 57% (n = 1,200);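 active = mean inhibition above the low-control mean inhibition plus three low-control SD, cut at about 11% in these data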;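 also: 0% = DMSO only wells and 100% = clavulanate high control wells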
An asterisk follows results filed as active; . = no result shown.

SMILES	TLR9-MyD88 block	IDE cell inh	TLR4-MyD88 BLA	IDE act	NOD2 RIPK2 PPI	IDE inh confirm	HEK293 tox	NOD2-RIPK2 conf	BLA counter-2	others
Cc1ccc2c(c1)c(C1=c3ccccc3=NC1=O)c(O)n2C	12.0	8.1	.	-0.3	12.1	.	.	.	.
O=C(Cc1ccc(S(=O)(=O)N2CCCCC2)cc1)NCc1ccc(Cl)cc1	-0.6	0.8	.	-2.5	-3.2	.	.	.	.
O=c1c2c([N+](=O)[O-])cc([N+](=O)[O-])cc2sn1Cc1ccccc1	31.9*	84.3*	.	-32.1	26.0*	23.8*	92.1*	12.4	8.8	TLR9-MyD88 cf=19.8;BLA counter-1=4.8;TLR9 CHO tox=94.7*
CCOC(=O)C1=C(c2ccccc2)N=c2s/c(=C\c3ccc(O)cc3)c(=O)n2C1c1cccs1 (stereo not drawn)	-4.7	23.1*	20.4	-31.4	24.9*	114.9*	41.4*	31.3*	41.7*
Cc1ccc(S(=O)(=O)CCC(=O)Nc2cc(C)on2)cc1	-9.1	.	.	.	-11.1	.	.	.	.
CC(=O)Nc1cccc(C(=O)/C=C/c2ccc(N(C)C)cc2)c1	44.0*	55.8*	4.3	-174.2	57.4*	50.9*	13.6	51.1*	57.9*	TLR9-MyD88 cf=24.1*;BLA counter-1=27.9;TLR9 CHO tox=0.2
CCOC(=O)C1(C)Oc2ccccc2C(C(=O)OC)=C1C(=O)OC (stereo not drawn)	0.1	.	.	0.1	2.1	.	.	.	.
CN(C)c1ccc(/C=C/c2nc3ccccc3c(=O)n2-c2ccc(C(=O)O)cc2)cc1	39.8*	130.6*	.	-115.1	34.3*	133.9*	8.5	60.0*	65.4*	TLR9-MyD88 cf=25.5*;BLA counter-1=27.0;TLR9 CHO tox=1.1
O=C(c1cc([N+](=O)[O-])ccc1N1CCOCC1)N1CCCCC1	4.6	-4.4	2.2	1.2	5.6	.	.	.	.
O=C(NCCC1=CCCCC1)C1CCN(S(=O)(=O)c2ccc(-n3cnnn3)cc2)CC1	4.3	.	10.2	3.8	-6.6	.	.	.	.
Cc1ccc(NC(=O)Cn2sc3nc(C)cc(C)c3c2=O)c(Cl)c1	9.3	53.7*	.	-62.7	21.0*	11.2	26.6*	10.2	1.3
CC(=O)Oc1c(-c2ccc(Br)o2)oc2ccccc2c1=O	27.1*	57.4*	.	-55.0	24.6*	74.0*	12.7	35.1*	33.8*	TLR9-MyD88 cf=16.6;BLA counter-1=16.4;TLR9 CHO tox=-2.3
CCc1cc2c(=O)c(-c3nc4ccccc4n3C)c(C)oc2cc1OC(C)=O	-6.6	2.3	.	-3.3	-8.7	.	.	.	.
COc1ccccc1-c1ccc(/C=C2\C=CC(=O)O2)o1	.	28.8*	.	.	48.3*	39.5*	12.1	45.2*	49.2*
CCc1cccc2cc3c(N)c(C(=O)Nc4ccc(S(=O)(=O)N5CCCC5)cc4)sc3nc12	29.7*	25.4*	7.7	-10.6	32.9*	17.9*	30.8*	42.2*	50.8*	TLR9-MyD88 cf=20.1;BLA counter-1=20.9;TLR9 CHO tox=29.3*
CCC(=O)c1ccc(OCC(=O)Nc2cccc(S(=O)(=O)N(C)c3ccccc3)c2)cc1	-5.2	10.6	.	-8.0	-7.0	.	.	.	.
Cc1cc(C)c2c(=O)n(CC(=O)Nc3ccc(Cl)cc3)sc2n1	17.9	46.1*	.	-57.5	30.9*	8.9	75.7*	35.6*	6.1
CCN1C/C(=C/c2ccc(N3CCOCC3)cc2)C(=O)/C(=C/c2ccc(N3CCOCC3)cc2)C1	7.6	18.0*	19.7	-24.2	22.8*	29.0*	93.5*	38.7*	34.1*
CC(CCC(=O)NN)C1CCC2C3CCC4CC(O)CCC4(C)C3CCC12C (stereo not drawn)	3.1	.	.	4.3	-5.6	.	.	.	.
NNC(=O)c1cccc(S(=O)(=O)Nc2cc(Cl)ccc2Cl)c1	6.2	1.7	.	1.1	-2.4	.	.	.	.
CC(=O)N(C1=C(Cl)C(=O)c2ccccc2C1=O)C1CCCCC1	48.5*	49.8*	.	-68.3	53.6*	63.6*	123.8*	92.3*	34.1*	TLR9-MyD88 cf=78.3*;BLA counter-1=22.3;TLR9 CHO tox=100.4*
Cc1nn(-c2ccc(Cl)cc2)c(=O)c2ccccc12	8.4	-2.9	9.1	4.1	-7.0	.	.	.	.
Cc1nnc2c3ccccc3c(-c3ccc(O)cc3)nn12	-1.6	2.0	-7.8	1.8	-5.6	.	.	.	.
COc1cc(/C=C/C(O)=C/C(=O)/C=C/c2ccc(O)cc2)ccc1O	34.2*	43.6*	.	-70.0	49.2*	108.6*	18.7	57.2*	56.5*	TLR9-MyD88 cf=25.4*;BLA counter-1=22.0;TLR9 CHO tox=-1.2
N#C/C(C(=O)Nc1ccc(Cl)cc1)=C(/S)Nc1ccccc1	7.2	45.5*	.	-23.6	25.9*	4.1	24.1*	24.1*	1.6
O=c1ccc2ccc(O)cc2o1	-0.8	.	.	6.2	-6.5	.	.	.	.
Cc1cccc(Nc2nc(N3CCCC3)nc(N3CCCC3)n2)c1	1.0	0.4	-4.2	-5.2	-18.0	.	.	.	.
O=C(Nc1ccc(NC(=S)NC(=O)c2ccccc2F)cc1)c1cccs1	-8.4	-0.5	-1.9	-3.3	-3.3	.	.	.	.
CN(C)c1ccc(/C=C2\SC(=O)N(CCc3nnc(N)s3)C2=O)cc1	4.7	30.2*	.	-18.8	23.8*	22.3*	14.3	21.9*	13.4*

Source: PubChem
